The source of these data is paper PMC7862700, “An all-to-all approach to the identification of sequence-specific readers for epigenetic DNA modifications on cytosine”.

Assay in all cases: DAPPL (digital affinity profiling via proximity ligation, sequencing); 10 mM Tris-HCl pH 7.5, 50 mM NaCl, 1 mM DTT, 4% glycerol, room temperature, 30 min; GST-TFs on glutathione beads, 16-mer random dsDNA library, 0.1% formaldehyde crosslink after washing; high values mean tight binding
Holding throughout (conditions): protein: recombinant; tags: N-terminal GST; dsDNA, one strand shown

The target of one assay is T1, FLI1 (Homo sapiens, UniProt Q01543 1-452).
T1 sequence: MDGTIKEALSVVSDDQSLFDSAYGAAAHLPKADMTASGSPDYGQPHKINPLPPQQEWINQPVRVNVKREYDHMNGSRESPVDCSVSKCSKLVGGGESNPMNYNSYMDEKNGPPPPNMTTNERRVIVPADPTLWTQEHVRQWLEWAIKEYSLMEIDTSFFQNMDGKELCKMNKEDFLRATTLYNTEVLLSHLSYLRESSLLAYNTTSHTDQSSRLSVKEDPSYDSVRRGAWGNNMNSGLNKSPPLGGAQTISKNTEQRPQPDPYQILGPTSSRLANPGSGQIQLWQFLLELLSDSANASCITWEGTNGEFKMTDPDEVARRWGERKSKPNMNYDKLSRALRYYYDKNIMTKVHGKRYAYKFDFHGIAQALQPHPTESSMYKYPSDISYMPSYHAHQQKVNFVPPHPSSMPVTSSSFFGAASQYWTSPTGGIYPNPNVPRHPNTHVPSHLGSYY
The method in brief: (§1)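 Sequencing on an Illumina NextSeq500 followed washing, crosslinking with 0.1% formaldehyde, proximity ligation (BsaI/T4 ligase, 1 h, 37 °C) and PCR amplification of pools that had been incubated for 30 min at room temperature with 200 nmole of a random double-stranded 16-mer DNA library in Tris/NaCl/DTT/glycerol buffer. Each pool held DNA-barcoded human transcription factors, expressed in yeast as GST fusions and captured on glutathione beads, plus a tag-only sample. Binding signal is a hexamer's read frequency for a factor divided by its frequency in the tag-only sample.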

The target of another assay is T2, ELK1 (Homo sapiens, UniProt P19419 1-428).
T2 sequence: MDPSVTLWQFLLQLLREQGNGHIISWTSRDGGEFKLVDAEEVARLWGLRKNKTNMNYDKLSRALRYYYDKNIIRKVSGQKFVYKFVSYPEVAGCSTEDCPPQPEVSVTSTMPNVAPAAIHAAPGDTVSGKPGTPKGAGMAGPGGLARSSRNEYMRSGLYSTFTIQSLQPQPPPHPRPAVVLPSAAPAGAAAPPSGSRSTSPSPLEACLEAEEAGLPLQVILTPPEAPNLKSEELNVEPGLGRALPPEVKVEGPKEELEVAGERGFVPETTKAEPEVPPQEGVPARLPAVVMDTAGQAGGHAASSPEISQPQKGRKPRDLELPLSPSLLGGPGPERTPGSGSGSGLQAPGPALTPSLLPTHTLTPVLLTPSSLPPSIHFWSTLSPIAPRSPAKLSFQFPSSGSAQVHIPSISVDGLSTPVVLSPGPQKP
In short, it runs like this:
as §1

The target in another assay is T3, GABPA (Homo sapiens, UniProt Q06546 1-454).
T3 sequence: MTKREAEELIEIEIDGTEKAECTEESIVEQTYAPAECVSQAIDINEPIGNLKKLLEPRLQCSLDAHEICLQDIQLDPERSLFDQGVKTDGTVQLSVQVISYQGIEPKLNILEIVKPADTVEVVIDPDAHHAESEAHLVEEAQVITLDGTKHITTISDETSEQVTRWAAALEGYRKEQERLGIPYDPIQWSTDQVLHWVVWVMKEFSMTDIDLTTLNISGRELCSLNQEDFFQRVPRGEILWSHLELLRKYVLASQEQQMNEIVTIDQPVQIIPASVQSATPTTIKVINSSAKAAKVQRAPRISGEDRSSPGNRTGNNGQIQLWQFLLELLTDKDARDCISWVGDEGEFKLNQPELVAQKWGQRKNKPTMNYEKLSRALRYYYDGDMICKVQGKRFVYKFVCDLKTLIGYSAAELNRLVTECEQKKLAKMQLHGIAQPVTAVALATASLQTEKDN
In short, it runs like this: as §1

A further assay has as its target T4, ERG (Homo sapiens, UniProt P11308 1-479).
T4 sequence: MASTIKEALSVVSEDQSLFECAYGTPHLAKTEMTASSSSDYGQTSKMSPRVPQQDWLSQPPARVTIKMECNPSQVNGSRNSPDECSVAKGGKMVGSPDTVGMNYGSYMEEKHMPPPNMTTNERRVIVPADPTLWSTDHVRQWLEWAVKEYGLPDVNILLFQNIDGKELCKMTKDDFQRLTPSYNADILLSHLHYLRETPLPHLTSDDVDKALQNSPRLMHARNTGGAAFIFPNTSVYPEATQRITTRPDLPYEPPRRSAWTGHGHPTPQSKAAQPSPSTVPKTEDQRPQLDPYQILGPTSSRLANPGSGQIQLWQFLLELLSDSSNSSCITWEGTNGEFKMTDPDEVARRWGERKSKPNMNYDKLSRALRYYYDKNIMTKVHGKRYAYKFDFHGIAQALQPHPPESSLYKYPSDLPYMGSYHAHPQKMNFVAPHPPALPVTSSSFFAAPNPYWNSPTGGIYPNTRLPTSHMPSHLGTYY
In short, it runs like this:
as §1

A further assay has as its target ELF1 (Homo sapiens, UniProt P32519 1-619). In short, it runs like this: as §1
The next assay deals with T5, EHF (Homo sapiens, UniProt Q9NZC4 1-300).
T5 sequence: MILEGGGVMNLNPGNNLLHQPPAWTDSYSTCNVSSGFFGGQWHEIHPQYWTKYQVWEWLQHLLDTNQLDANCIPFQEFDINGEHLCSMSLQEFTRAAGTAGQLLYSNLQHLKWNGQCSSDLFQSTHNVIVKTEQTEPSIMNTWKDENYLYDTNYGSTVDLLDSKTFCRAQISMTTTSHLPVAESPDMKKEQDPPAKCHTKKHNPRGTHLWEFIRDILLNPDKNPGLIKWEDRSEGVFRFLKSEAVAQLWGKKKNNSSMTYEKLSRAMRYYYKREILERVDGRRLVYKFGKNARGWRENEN
The method in brief:
as §1

A further assay has as its target SPI1 (Homo sapiens, UniProt P17947 1-270). In short, it runs like this: as §1
The next assay has as its target SPIB (Homo sapiens, UniProt Q01892 1-262). In short, it runs like this: as §1
A further assay deals with T6, ELK3 (Homo sapiens, UniProt P41970 1-407).
T6 sequence: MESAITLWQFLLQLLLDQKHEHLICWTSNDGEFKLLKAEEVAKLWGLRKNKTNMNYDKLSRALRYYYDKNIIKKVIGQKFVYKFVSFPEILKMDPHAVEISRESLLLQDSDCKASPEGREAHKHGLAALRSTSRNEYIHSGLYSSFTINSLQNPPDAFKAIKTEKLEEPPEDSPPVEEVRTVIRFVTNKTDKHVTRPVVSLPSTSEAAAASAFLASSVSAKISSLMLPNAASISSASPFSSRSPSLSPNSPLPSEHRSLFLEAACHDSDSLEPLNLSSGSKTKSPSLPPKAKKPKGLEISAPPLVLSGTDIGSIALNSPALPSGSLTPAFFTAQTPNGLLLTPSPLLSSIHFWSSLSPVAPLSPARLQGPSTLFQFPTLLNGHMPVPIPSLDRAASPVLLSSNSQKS
The method in brief: as §1

Sequence of ELF1 (P32519 whole entry): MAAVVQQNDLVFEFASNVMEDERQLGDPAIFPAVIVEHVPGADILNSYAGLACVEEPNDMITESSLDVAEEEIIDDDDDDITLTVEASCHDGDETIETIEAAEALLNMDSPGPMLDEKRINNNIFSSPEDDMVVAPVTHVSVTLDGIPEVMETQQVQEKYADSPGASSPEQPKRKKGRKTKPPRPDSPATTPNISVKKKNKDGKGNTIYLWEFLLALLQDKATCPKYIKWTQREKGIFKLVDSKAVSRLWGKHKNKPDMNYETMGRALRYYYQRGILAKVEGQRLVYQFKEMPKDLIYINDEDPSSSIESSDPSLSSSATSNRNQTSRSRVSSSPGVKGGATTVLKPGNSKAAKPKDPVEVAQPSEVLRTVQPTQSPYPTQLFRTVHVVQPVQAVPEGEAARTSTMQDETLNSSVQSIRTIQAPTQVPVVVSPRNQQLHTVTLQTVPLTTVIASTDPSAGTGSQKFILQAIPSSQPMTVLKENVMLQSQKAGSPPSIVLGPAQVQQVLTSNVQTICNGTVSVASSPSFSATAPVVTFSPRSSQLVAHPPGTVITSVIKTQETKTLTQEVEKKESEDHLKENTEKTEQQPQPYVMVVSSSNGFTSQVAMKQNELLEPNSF
Sequence of SPIB (Q01892 whole entry): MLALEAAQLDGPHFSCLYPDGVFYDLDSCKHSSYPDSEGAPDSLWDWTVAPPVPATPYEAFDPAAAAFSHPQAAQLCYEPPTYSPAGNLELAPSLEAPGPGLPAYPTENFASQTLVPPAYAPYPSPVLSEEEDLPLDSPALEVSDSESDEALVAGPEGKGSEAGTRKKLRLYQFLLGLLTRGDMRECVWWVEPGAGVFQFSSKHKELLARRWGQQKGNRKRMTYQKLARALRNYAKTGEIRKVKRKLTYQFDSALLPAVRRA

Regarding ATGATG, the binding signal in the assay with FLI1 is 1.39 fold enrichment (6-mer frequency, TF over GST control); in the assay with ELK1, 1.35 fold enrichment (6-mer frequency, TF over GST control); in the assay with GABPA, 1.33 fold enrichment (6-mer frequency, TF over GST control); in the assay with ERG, 1.18 fold enrichment (6-mer frequency, TF over GST control); with ELF1, 1.36 fold enrichment (6-mer frequency, TF over GST control); with EHF, 1.4 fold enrichment (6-mer frequency, TF over GST control). The binding signal with SPI1 was 1.24 fold enrichment (6-mer frequency, TF over GST control); in the assay with SPIB, 1.35 fold enrichment (6-mer frequency, TF over GST control); with ELK3, 1.53 fold enrichment (6-mer frequency, TF over GST control).

On to CTACGC, for which the binding signal is 1.71 fold enrichment (6-mer frequency, TF over GST control) with FLI1; 1.59 fold enrichment (6-mer frequency, TF over GST control) with ELK1; 1.56 fold enrichment (6-mer frequency, TF over GST control) in the assay with GABPA; 1.47 fold enrichment (6-mer frequency, TF over GST control) with ERG; 1.55 fold enrichment (6-mer frequency, TF over GST control) in the assay with ELF1; 1.56 fold enrichment (6-mer frequency, TF over GST control) with EHF. The binding signal was 1.59 fold enrichment (6-mer frequency, TF over GST control) in the assay with SPI1; 1.6 fold enrichment (6-mer frequency, TF over GST control) with SPIB; 1.56 fold enrichment (6-mer frequency, TF over GST control) with ELK3.

As for CGTAAT, the binding signal in the assay with FLI1 was 1.19 fold enrichment (6-mer frequency, TF over GST control); with ELK1, 1.14 fold enrichment (6-mer frequency, TF over GST control); with GABPA it was 1.13 fold enrichment (6-mer frequency, TF over GST control); in the assay with ERG it was 1.19 fold enrichment (6-mer frequency, TF over GST control); in the assay with ELF1 it was 1.18 fold enrichment (6-mer frequency, TF over GST control); in the assay with EHF, 1.13 fold enrichment (6-mer frequency, TF over GST control). In addition, the binding signal with SPI1 is 1.16 fold enrichment (6-mer frequency, TF over GST control); with SPIB it was 1.19 fold enrichment (6-mer frequency, TF over GST control); in the assay with ELK3 it was 1.04 fold enrichment (6-mer frequency, TF over GST control).

As for CCTAAT, the binding signal with FLI1 is 1.32 fold enrichment (6-mer frequency, TF over GST control); with ELK1, 1.12 fold enrichment (6-mer frequency, TF over GST control); in the assay with GABPA it was 1.29 fold enrichment (6-mer frequency, TF over GST control); in the assay with ERG, 1.34 fold enrichment (6-mer frequency, TF over GST control); in the assay with ELF1 it was 1.39 fold enrichment (6-mer frequency, TF over GST control); in the assay with EHF it was 1.28 fold enrichment (6-mer frequency, TF over GST control). Further, the binding signal in the assay with SPI1 was 1.34 fold enrichment (6-mer frequency, TF over GST control); with SPIB it was 1.44 fold enrichment (6-mer frequency, TF over GST control); with ELK3, 1.29 fold enrichment (6-mer frequency, TF over GST control).

As to AATGAG, the binding signal is 1.09 fold enrichment (6-mer frequency, TF over GST control) in the assay with FLI1; 1.18 fold enrichment (6-mer frequency, TF over GST control) in the assay with ELK1; 1.22 fold enrichment (6-mer frequency, TF over GST control) in the assay with GABPA; 1.12 fold enrichment (6-mer frequency, TF over GST control) with ERG; 1.14 fold enrichment (6-mer frequency, TF over GST control) with ELF1; 1.18 fold enrichment (6-mer frequency, TF over GST control) with EHF. The binding signal is 1.51 fold enrichment (6-mer frequency, TF over GST control) with SPI1; 1.08 fold enrichment (6-mer frequency, TF over GST control) with SPIB; 1.23 fold enrichment (6-mer frequency, TF over GST control) with ELK3.

For the sequence TTGATA, the binding signal with FLI1 is 1.23 fold enrichment (6-mer frequency, TF over GST control); in the assay with ELK1 it was 1.29 fold enrichment (6-mer frequency, TF over GST control); with GABPA, 1.31 fold enrichment (6-mer frequency, TF over GST control); in the assay with ERG, 1.17 fold enrichment (6-mer frequency, TF over GST control); with ELF1, 1.24 fold enrichment (6-mer frequency, TF over GST control); in the assay with EHF, 1.14 fold enrichment (6-mer frequency, TF over GST control). The binding signal with SPI1 is 1.14 fold enrichment (6-mer frequency, TF over GST control); in the assay with SPIB, 1.08 fold enrichment (6-mer frequency, TF over GST control); in the assay with ELK3, 1.01 fold enrichment (6-mer frequency, TF over GST control).

CTACGA: the binding signal with FLI1 is 1.16 fold enrichment (6-mer frequency, TF over GST control); with ELK1 it was 1.24 fold enrichment (6-mer frequency, TF over GST control); with GABPA, 1.29 fold enrichment (6-mer frequency, TF over GST control); with ERG, 1.2 fold enrichment (6-mer frequency, TF over GST control); in the assay with ELF1 it was 1.27 fold enrichment (6-mer frequency, TF over GST control); with EHF, 1.25 fold enrichment (6-mer frequency, TF over GST control). For the same sequence, the binding signal was 1.14 fold enrichment (6-mer frequency, TF over GST control) with SPI1; 1.23 fold enrichment (6-mer frequency, TF over GST control) in the assay with SPIB; 1.33 fold enrichment (6-mer frequency, TF over GST control) in the assay with ELK3.

Regarding AATGGT, the binding signal is 1.52 fold enrichment (6-mer frequency, TF over GST control) with FLI1; 1.38 fold enrichment (6-mer frequency, TF over GST control) with ELK1; 1.36 fold enrichment (6-mer frequency, TF over GST control) with GABPA; 1.42 fold enrichment (6-mer frequency, TF over GST control) with ERG; 1.42 fold enrichment (6-mer frequency, TF over GST control) with ELF1; 1.4 fold enrichment (6-mer frequency, TF over GST control) in the assay with EHF. The binding signal with SPI1 is 1.43 fold enrichment (6-mer frequency, TF over GST control); in the assay with SPIB, 1.52 fold enrichment (6-mer frequency, TF over GST control); with ELK3 it was 1.41 fold enrichment (6-mer frequency, TF over GST control).
